The results in this text go back to PubChem BioAssay (Tox21).

Experiment [1] concerns the target Progesterone receptor (Homo sapiens) (UniProt P06401). The experiment is described as follows: qHTS assay to identify small molecule agonists of the progesterone receptor (PR) signaling pathway (AID 1346784; calls by dose curve; also: nearly all actives have a fitted effect of over 30% in size). In short, it runs like this:
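Fluorescence from LiveBLAzer B/G FRET substrate cleavage (2 hr, RT) reported PR activation in PR-UAS-bla HEK 293T cells treated 16 hr at 37C/5% CO2 with compounds; medium contained 2% charcoal-stripped FBS.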

Experiment [2] in a line: qHTS assay to identify small molecule antagonists of the progesterone receptor (PR) signaling pathway - cell viability counter screen (AID 1346798). Also: series mostly up to about 92 µM; nearly all actives have a fitted effect of over 50% in size. In short, it runs like this:
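CellTiter-Glo luminescence; PR-UAS-bla HEK293T, 3,000 cells/well; compound + R5020, 16 hr, 37C/5% CO2; 30 min RT before read.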

Experiment [3] is described as follows: qHTS assay to identify small molecule agonists of the progesterone receptor (PR) signaling pathway - cell viability counter screen (AID 1346799; calls by dose curve; also: nearly all actives have a fitted effect of over 45% in size). A digest of the protocol: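 In parallel with the beta-lactamase readout, cytotoxicity toward PR-UAS-bla HEK293T cells was measured by CellTiter-Glo luminescence following 16 hr compound incubation in 2% charcoal-stripped FBS medium.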
For orientation: qHTS replaces the single test concentration by a dilution series.

Experiment [4] is described as follows: qHTS assay to identify small molecule antagonists of the TGF-beta/Smad signaling pathway - cell viability counter screen (AID 1346824). Also: nearly all actives have a fitted effect of over 50% in size. A digest of the protocol: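 Cytotoxicity counter-screen run in the same wells as the beta-lactamase Smad reporter read: CellTiter-Glo luminescence after 30 min at room temperature. HEK 293T SBE-bla cells had 5 hr compound exposure at 37 C with TGF-beta1 (0.25 ng/mL stock).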

Experiment [5] in a line: qHTS assay to identify small molecule agonists of the TGF-beta/Smad signaling pathway - cell viability counter screen (AID 1346829). Also: top concentration of the series differs between compounds; nearly all actives have a fitted effect of over 45% in size. In short, it runs like this:
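Cytotoxicity counter screen: CellTiter-Glo luminescence (30 min, room temperature) measured in the SBE-bla HEK 293T reporter wells after 5 hr compound treatment at 37 C and the 2 hr substrate step.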

Experiment [6] in a line: qHTS assay to identify small molecule agonists of the TGF-beta/Smad signaling pathway (AID 1346859; active = well fitted activation curve with a large enough effect in the signal ratio in the repeat runs, not every such curve was filed as active; the % refers to the signal ratio; also: series mostly up to about 77 µM). In short, it runs like this:
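After overnight seeding, SBE-bla HEK 293T cells are dosed with compounds in DMSO and kept 5 hr at 37 C, 5% CO2. LiveBLAzer-type FRET substrate is then applied for 2 hr at room temperature.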

The target of experiment [7] is Thyrotropin-releasing hormone receptor (Homo sapiens) (UniProt P34981). The experiment is described as follows: qHTS assay to identify small molecule antagonists of the thyrotropin-releasing hormone receptor (TRHR) signaling pathway (AID 1346877; active = well fitted inhibition curve with a large enough effect in the repeat runs, not every such curve was filed as active; also: series mostly up to about 51 µM). A digest of the protocol: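 Human TRHR in HEK293 cells; inhibition of the intracellular calcium rise triggered by 1 nM TRH was followed by fluorescence over 3 min. Compounds were run at 15 concentrations, three replicates each.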
Chain of Thyrotropin-releasing hormone receptor (Homo sapiens) (P34981 whole entry, looked up): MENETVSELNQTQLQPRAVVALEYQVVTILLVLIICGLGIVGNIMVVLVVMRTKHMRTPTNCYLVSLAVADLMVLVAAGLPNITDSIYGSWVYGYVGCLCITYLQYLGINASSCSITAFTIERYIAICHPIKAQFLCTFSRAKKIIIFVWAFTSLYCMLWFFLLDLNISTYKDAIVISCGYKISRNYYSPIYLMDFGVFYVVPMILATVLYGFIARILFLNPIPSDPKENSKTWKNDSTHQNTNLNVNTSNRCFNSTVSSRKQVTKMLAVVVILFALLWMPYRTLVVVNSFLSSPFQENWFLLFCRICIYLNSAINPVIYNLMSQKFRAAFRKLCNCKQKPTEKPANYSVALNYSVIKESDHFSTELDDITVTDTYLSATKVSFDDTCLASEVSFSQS

The target is the same in experiment [8]. The experiment is described as follows: qHTS assay to identify small molecule agonists of the thyrotropin-releasing hormone receptor (TRHR) signaling pathway (AID 1346891; calls by dose curve;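 also: HEK293 cells expressing TRHR with calcium dye readout; series mostly up to about 58 µM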). A digest of the protocol: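 Compounds were tested as agonists at 15 concentrations, in triplicate, on TRHR-Hek293 cells; calcium-sensitive dye fluorescence was recorded for 3 min following addition.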

Experiment [9] can be described thus: Human pregnane X receptor (PXR) small molecule agonists, qHTS cell viability counter screen (AID 1346977). Also: nearly all actives have a fitted effect of over 50% in size. Also: potency is read from the fitted curve at half-maximal effect. A digest of the protocol:
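Viability counter screen: CellTiter-Fluor signal in PXR-Luc HepG2 cells, 24hr compound exposure, 37C, 5% CO2.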

Experiment [10] in a line: Caspase-3/7 induction in HepG2 cells by small molecules, qHTS assay (AID 1346978). Also: nearly all actives have a fitted effect of over 15% in size. In short, it runs like this: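 Caspase-3/7 induction was measured by Caspase-Glo 3/7 luminescence (30 min, room temperature) after a 17 hr compound exposure of wild-type HepG2 cells seeded at 2,000 per well and pre-incubated 5 hr.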
A short description of experiment [11]: Caspase-3/7 induction in CHO-K1 cells by small molecules, qHTS assay (AID 1346980). Also: nearly all actives have a fitted effect of over 15% in size. A digest of the protocol:
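Luminescent Caspase-Glo 3/7 read (30min, room temperature) quantified apoptosis induction. Cells were wild-type CHO-K1, treated with compound for 17hr at 37 C and 5% CO2.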

A short description of experiment [12]: Caspase-3/7 induction in HepG2 cells by small molecules, qHTS cell viability counter screen (AID 1346981). Also: nearly all actives have a fitted effect of over 30% in size. Also: potency is read from the fitted curve at half-maximal effect. A digest of the protocol:
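The parent HepG2 line is plated at 2,000 cells per well and rested 5 hr before compound pinning from DMSO stocks. Following a 16-hr treatment at 37 C, a fluorogenic live-cell substrate (CellTiter-Fluor) reports viability after 1 hr.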

Experiment [13] has as its target Nuclear receptor subfamily 1 group I member 2 (Rattus norvegicus) (UniProt Q9R1A7). The experiment is described as follows: Rat pregnane X receptor (rPXR) activation by small molecules, qHTS assay (AID 1346983). Also: nearly all actives have a fitted effect of over 20% in size. The settings on record: rPXR luciferase reporter cells, One-Glo luminescence, 24 h; max activation: stronger effect = higher value. A digest of the protocol:
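Luminescent readout (One-Glo luciferase, 30 min room temperature) followed 24 hr compound treatment at 37 C of rPXR cells plated 2,000 per well and preincubated 5hr; qHTS format with compounds delivered in DMSO.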

For experiment [14], the target named is Nuclear receptor subfamily 1 group I member 2 (Homo sapiens) (UniProt O75469). The experiment is described as follows: CYP3A4 induction through human pregnane X receptor (PXR) by small molecules, qHTS assay (AID 1346984). Also: nearly all actives have a fitted effect of over 40% in size. A digest of the protocol: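 Human PXR activation is tracked via CYP3A4 promoter-luciferase in DPX-2 (HepG2) cells. Compounds treat cells for 24hr at 37C, and luminescence is read after One-Glo.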
Chain of Nuclear receptor subfamily 1 group I member 2 (Homo sapiens) (O75469 whole entry, looked up): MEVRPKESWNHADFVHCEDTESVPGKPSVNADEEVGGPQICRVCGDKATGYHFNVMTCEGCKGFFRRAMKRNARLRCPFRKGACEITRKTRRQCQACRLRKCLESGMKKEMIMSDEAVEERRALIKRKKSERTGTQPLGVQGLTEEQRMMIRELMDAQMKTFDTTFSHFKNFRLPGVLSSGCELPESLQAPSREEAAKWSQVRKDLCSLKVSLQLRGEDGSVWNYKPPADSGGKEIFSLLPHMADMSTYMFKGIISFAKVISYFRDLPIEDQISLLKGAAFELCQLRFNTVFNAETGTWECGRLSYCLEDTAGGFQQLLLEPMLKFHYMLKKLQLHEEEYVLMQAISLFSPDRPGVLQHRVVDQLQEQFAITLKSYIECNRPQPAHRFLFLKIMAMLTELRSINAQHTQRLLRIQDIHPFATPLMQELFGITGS

Experiment [15] has the same target. The experiment is described as follows: Human pregnane X receptor (PXR) activation by small molecules, qHTS assay (AID 1346985). Also: nearly all actives have a fitted effect of over 40% in size. A digest of the protocol:
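DPX-2 cells (HepG2 co-transfected with a PXR response element and a CYP3A4-promoter luciferase construct) were seeded at 2,000 per well, rested 5 hr at 37C, then exposed to DMSO-dissolved compounds for 24 hr. Activation was read as luciferase luminescence.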

The target in experiment [16] is Cytochrome P450 2D6 (Homo sapiens) (UniProt P10635). The experiment is described as follows: Cytochrome P450 Family 2 Subfamily D Member 6 (CYP2D6) small molecule antagonists: luciferase reporter qHTS assay (AID 1671196). Also: series mostly up to about 120 µM; nearly all actives have a fitted effect of over 50% in size. In short, it runs like this: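 Quantitative HTS of Tox21 chemicals against CYP2D6 using a luminescent proluciferin substrate. After NADPH addition, 1 h room-temperature reaction; luminescence recorded 20 min post detection reagent.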
Chain of Cytochrome P450 2D6 (Homo sapiens) (P10635 whole entry, looked up): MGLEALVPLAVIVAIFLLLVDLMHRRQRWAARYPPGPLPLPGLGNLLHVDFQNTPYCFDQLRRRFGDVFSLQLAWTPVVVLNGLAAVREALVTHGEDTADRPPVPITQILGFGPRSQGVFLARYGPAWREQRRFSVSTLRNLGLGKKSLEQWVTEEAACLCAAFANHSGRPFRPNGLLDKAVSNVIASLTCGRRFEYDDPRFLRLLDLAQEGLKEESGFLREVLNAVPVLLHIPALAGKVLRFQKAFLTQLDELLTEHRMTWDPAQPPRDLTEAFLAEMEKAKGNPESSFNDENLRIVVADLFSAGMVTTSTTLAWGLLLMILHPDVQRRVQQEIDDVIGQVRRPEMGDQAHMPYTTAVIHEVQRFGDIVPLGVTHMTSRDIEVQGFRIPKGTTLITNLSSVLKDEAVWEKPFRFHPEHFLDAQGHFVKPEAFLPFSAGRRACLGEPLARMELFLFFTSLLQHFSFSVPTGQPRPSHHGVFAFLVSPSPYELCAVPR
Background: A reporter such as luciferase makes a cellular process visible.

Experiment [17] deals with Cytochrome P450 2C19 (Homo sapiens) (UniProt P33261). The experiment is described as follows: Cytochrome P450 Family 2 Subfamily C Member 19 (CYP2C19) small molecule antagonists: luciferase reporter qHTS assay (AID 1671197). Also: nearly all actives have a fitted effect of over 65% in size. Also: potency is read from the fitted curve at half-maximal effect. A digest of the protocol:
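Luminescent readout of CYP2C19 activity: luciferin product detected 20 min after adding detection reagent. Before that, compound and enzyme-substrate mix preincubated 10 min at room temperature; NADPH-regenerating system started a 1 h, 37C reaction. Ketoconazole as positive control.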

Experiment [18] in a line: Caspase-3/7 induction in CHO-K1 cells by small molecules, qHTS cell viability counter screen (AID 1346979). Also: nearly all actives have a fitted effect of over 35% in size. Also: potency is read from the fitted curve at half-maximal effect. In short, it runs like this:
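Viability readout by fluorescence (CellTiter-Fluor) on wild-type CHO-K1 cells exposed for 16hr at 37C and 5% CO2 to compounds delivered in DMSO; reagent incubated 1hr before reading.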

Experiment [19] addresses Nuclear receptor subfamily 1 group I member 2 (Homo sapiens) (UniProt O75469). The experiment is described as follows: Human pregnane X receptor (PXR) small molecule agonists, qHTS assay (AID 1346982). Also: nearly all actives have a fitted effect of over 35% in size. Also: potency is read from the fitted curve at half-maximal effect. In short, it runs like this:
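After plating in 5% charcoal-stripped FBS and a 5 hr rest, PXR-Luc HepG2 cells received compounds in DMSO. Following 24 hr at 37 C, ONE-Glo was added and light output read.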

Values joined by “and” are separate entries in the source; they are usually repeats but may differ in a detail not shown here. Identical values can stand only once. Inconclusive results are not listed. Some structures have more than one record in an assay (separate samples or runs), and their calls can disagree. Active and inactive are the calls of the source. Unless noted, calls follow the shape of the dose curve; as a rule, active = well fitted curve in the direction sought with a large enough effect in the repeat runs; inconclusive = weak or mixed curves; inactive = no such curve, though single readings can be large; an effect the other way counts as inactive or inconclusive.
% is scaled to controls: 0 for no effect and ±100 for the full control effect.

Chain of Progesterone receptor (Homo sapiens) (P06401 whole entry, looked up): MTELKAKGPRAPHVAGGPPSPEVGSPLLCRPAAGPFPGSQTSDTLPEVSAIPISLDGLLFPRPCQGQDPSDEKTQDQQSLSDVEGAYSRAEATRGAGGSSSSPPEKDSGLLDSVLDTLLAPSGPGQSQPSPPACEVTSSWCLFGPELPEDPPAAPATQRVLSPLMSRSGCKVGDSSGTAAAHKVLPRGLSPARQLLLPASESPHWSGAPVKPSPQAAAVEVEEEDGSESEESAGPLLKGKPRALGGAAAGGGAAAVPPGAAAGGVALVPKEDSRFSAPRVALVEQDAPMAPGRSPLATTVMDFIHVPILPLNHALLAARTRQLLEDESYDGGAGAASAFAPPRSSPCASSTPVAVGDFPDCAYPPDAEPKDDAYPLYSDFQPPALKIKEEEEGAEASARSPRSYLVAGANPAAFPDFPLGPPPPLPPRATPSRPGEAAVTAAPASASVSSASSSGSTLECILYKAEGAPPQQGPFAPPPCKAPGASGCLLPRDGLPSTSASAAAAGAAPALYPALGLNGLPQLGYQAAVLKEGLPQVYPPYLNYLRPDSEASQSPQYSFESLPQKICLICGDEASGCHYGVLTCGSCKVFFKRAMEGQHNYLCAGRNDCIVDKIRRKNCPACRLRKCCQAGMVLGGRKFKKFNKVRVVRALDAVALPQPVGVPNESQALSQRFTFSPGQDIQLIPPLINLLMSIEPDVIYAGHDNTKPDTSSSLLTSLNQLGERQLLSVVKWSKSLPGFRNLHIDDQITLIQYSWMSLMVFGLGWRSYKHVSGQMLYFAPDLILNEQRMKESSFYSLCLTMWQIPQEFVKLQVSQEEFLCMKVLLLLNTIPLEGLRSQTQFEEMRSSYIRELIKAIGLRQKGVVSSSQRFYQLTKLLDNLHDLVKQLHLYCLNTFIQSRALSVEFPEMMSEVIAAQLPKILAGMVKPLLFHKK
Chain of Cytochrome P450 2C19 (Homo sapiens) (P33261 whole entry, looked up): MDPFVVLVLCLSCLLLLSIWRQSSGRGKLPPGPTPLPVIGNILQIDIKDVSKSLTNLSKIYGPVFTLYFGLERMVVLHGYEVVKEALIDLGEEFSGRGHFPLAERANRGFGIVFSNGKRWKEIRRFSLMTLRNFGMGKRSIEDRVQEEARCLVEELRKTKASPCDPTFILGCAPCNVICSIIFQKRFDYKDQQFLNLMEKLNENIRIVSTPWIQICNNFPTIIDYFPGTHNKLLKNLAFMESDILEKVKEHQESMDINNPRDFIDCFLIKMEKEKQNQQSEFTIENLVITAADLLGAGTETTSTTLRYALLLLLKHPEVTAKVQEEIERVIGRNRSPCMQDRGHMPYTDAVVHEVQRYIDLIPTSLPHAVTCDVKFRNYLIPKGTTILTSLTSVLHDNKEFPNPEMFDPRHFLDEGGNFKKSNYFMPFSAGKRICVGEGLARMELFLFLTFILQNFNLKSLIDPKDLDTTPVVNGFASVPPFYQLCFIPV
Chain of Nuclear receptor subfamily 1 group I member 2 (Rattus norvegicus) (Q9R1A7 whole entry, looked up): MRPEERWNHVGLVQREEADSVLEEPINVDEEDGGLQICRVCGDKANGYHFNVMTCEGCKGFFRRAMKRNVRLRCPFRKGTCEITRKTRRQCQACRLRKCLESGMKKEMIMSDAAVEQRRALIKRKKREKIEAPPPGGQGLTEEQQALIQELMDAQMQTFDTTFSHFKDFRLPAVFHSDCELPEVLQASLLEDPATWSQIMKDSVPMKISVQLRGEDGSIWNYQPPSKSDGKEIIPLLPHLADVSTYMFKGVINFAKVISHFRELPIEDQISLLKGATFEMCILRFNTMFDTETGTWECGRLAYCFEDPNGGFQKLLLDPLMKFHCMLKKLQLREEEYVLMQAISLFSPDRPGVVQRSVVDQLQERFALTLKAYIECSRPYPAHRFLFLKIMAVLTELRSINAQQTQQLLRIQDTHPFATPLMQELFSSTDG

Consider `CCOC(N)=O`, for which the Potency result in experiment [1], in experiment [2], in [3], in experiment [4], in experiment [5] and in [7] was “inactive” throughout. The Potency result in experiment [8], in experiment [9], in experiment [10], in experiment [11], in experiment [12] and in experiment [14] was “inactive” each time. In addition, in [16], the Potency result is “inactive”. Besides, the outcome in experiment [6] and in [15] was inactive. The max activation in experiment [13] is -2.09% (inactive). Also, the Potency in experiment [17] was 60 µM (active) and inactive.
As for `CN(N=O)C(=O)N[C@@H]1[C@@H](O)[C@H](O)[C@@H](CO)O[C@@H]1O`, the Potency result in [1], in experiment [2], in experiment [3], in experiment [4], in [5] and in [7] was “inactive” each time. Besides, the Potency entry in experiment [8], in experiment [9], in experiment [10], in experiment [18], in [11] and in experiment [12] was “inactive” in each case. In addition, the Potency result in [19], in experiment [14], in experiment [16] and in [17] was “inactive” each time. Also, the call in experiment [6] and in experiment [15] was inactive. Also, the max activation in [13] is -0.687% (inactive).
Turning to `NS(=O)(=O)c1cc2c(cc1Cl)NCNS2(=O)=O`, the Potency entry in experiment [1], in experiment [2], in experiment [3], in experiment [4], in experiment [5] and in [7] was “inactive” in each case. Further, the Potency entry in [8], in experiment [9], in [10], in experiment [18], in [11] and in [12] was “inactive” in each case. In addition, the Potency entry in experiment [16] is “inactive”. Further, the outcome in experiment [6] was inactive. Also, the Potency in experiment [17] is 62.3 µM (active) and inactive.
Regarding `CCCCC1(COC(=O)CCC(=O)O)C(=O)N(c2ccccc2)N(c2ccccc2)C1=O`, the Potency entry in experiment [1], in experiment [2], in [3], in [4], in experiment [5] and in experiment [7] was “inactive” each time. Further, the Potency entry in experiment [8], in experiment [9], in [10], in experiment [11] and in experiment [12] was “inactive” in each case. For the same molecule, the outcome in experiment [6] was inactive.
With `C/C=C/C=C/C(=O)O`, the Potency entry in experiment [1], in experiment [2], in experiment [3], in experiment [4], in experiment [5] and in experiment [7] was “inactive” each time. Also, the Potency entry in experiment [8], in [9], in experiment [10], in experiment [11] and in [12] was “inactive” throughout. For the same molecule, the molecule was classed as inactive in experiment [6]. The max activation in experiment [13] is 0.352% (inactive).
With `Cn1c(=O)c2c(ncn2C)n(C)c1=O`, the Potency entry in [1], in experiment [2], in experiment [3], in [4], in [5] and in experiment [10] was “inactive” each time. For the same molecule, the Potency entry in experiment [11] is “inactive”. Besides, the outcome in [6] was inactive. Moreover, the Potency in experiment [9] was 39.8 µM (active) and inactive; in [18], 61.9 µM (active) and inactive; in experiment [12], 61.9 µM (active) and inactive.
Regarding `Cc1cn([C@H]2C=C[C@@H](CO)O2)c(=O)[nH]c1=O`, the Potency result in experiment [1], in [2], in experiment [3], in experiment [4], in [5] and in experiment [9] was “inactive” in each case. Further, the Potency result in experiment [10], in [11], in experiment [12], in experiment [19], in [14] and in experiment [16] was “inactive” each time. Moreover, the Potency entry in experiment [17] is “inactive”. In addition, the molecule was classed as inactive in [6] and in [15]. For the same molecule, the max activation in experiment [13] is -2.07% (inactive).
On to `CCCCOC(=O)c1ccc(O)cc1`, for which the Potency entry in [1], in [2], in [3], in [4], in experiment [5] and in experiment [7] was “inactive” throughout. The Potency entry in experiment [8], in [9], in experiment [10], in [11], in experiment [12] and in [16] was “inactive” in each case. Further, the molecule was classed as inactive in [6]. Further, the Potency is 31 µM (active) and inactive in experiment [18]; 69.4 µM (active) and inactive in experiment [19]; 28.6 µM (active) and 35.6 µM (active) and 15.5 µM (active) in experiment [17].
